In PubChem BioAssay (EPA / NIEHS):
Results filed as inconclusive are left out. Calls of active or inactive are those of the source. How the source made its calls, unless noted: active means hit-call score of the fitted dose curve at least 0.9, where 1 is the maximum; inactive means score below 0.9.

Assays:
[1] = CCTE_Mundy_HCI_Cortical_Synap_Neur_Matur_NeuriteSpotCountPerNeuron: CCTE's Synaptogenesis and Neurite Maturation Assay in rat cortical cells for Neurite Spot Count per Neuron Count, Mundy Lab (AID 2284215)
Method in brief: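 Read-out: neurite-associated synaptophysin puncta per neuron, imaged by high-content analysis after MAP2, synaptophysin and Hoechst staining. Rat primary cortical cultures, dosed DIV 7 through DIV 12; DMSO served as baseline.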

[2] = CCTE_Mundy_HCI_Cortical_Synap_Neur_Matur_SynapseCount: CCTE's Synaptogenesis and Neurite Maturation Assay in rat cortical cells for Synapse Count, Mundy Lab (AID 2284218)
Method in brief: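 Read-out: synapse number per neuron, automated high-content imaging of fixed cells immunostained for MAP2 and synaptophysin plus Hoechst nuclei. Rat primary cortical cultures, AraC at DIV 5, chemical dosing DIV 7–12. Positive-direction fit relative to DMSO.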

[3] = CCTE_Mundy_HCI_Cortical_Synap_Neur_Matur_NeuriteCount: CCTE's Synaptogenesis and Neurite Maturation Assay in rat cortical cells for Neurite Count, Mundy Lab (AID 2284222)
Method in brief: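 In this multiplexed morphology readout, rat primary cortical neurons are fixed at DIV 12 following dosing at DIV 7 and stained for MAP2, synaptophysin and nuclei. High-content image analysis yields neurite count.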

[4] = CCTE_Mundy_HCI_Cortical_Synap_Neur_Matur_CellBodySpotCount: CCTE's Synaptogenesis and Neurite Maturation Assay in rat cortical cells for Cell Body Spot Count, Mundy Lab (AID 2284223)
Method in brief: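 Read-out: cell body-associated synaptophysin puncta per neuron, imaged after MAP2, synaptophysin and Hoechst staining. Rat cortical cells, AraC DIV 5, chemical dosing DIV 7, fixation DIV 12. Activity fitted in positive direction relative to DMSO baseline.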

[5] = CCTE_Mundy_HCI_hNP1_Pro_ResponderAvgInten: CCTE's Proliferation Assay in human neuroprogenitor cells, Mundy Lab (AID 2284224; active means hit-call score of the fitted dose curve at least 0.9, where 1 is the maximum;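 further: human neural progenitor cells hNP1 derived from WA09 embryonic stem cells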)
Method in brief: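 Human neuroprogenitors (hNP1, WA09 lineage) receive test chemical after 40 to 44 hours of attachment. A four-hour BrdU pulse begins twenty hours later, followed by fixation and high content imaging; signal is referenced to DMSO controls.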

[6] = UKN2_HCS_IMR90_cell_viability: Viability Assessment in the University of Konstanz (UKN) Leist Lab Neural Crest Cell Migration Assay in human induced IMR90 Pluripotent Stem Cells (UKN2) (AID 2284233);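 further: viability of neural crest cells differentiated from IMR90 iPSC measured by calcein-AM fluorescence imaging; cells exposed to compound for 24 h after a 24 h migration phase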
Method in brief: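 cMINC format, iPSC-derived neural crest (IMR90); 24 h migration (EGF/FGF, N2-S), then 24 h toxicant. Calcein-AM/H-33342 stain 30 min; fluorescence intensity by HCS; DMSO-normalised, bidirectional fitting.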

[7] = CCTE_Mundy_HCI_Cortical_NOG_NeuronCount: CCTE's Neurite Outgrowth Assay in rat cortical cells for Neuron Count, Mundy Lab (AID 2284236; active means hit-call score of the fitted dose curve at least 0.9, where 1 is the maximum;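 further: neurons counted by imaging betaIII-tubulin and Hoechst stained cortical cells; cells exposed to compound for about 48 hours before fixation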)
Method in brief: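 Read-out: neuron number by high-content imaging of betaIII-tubulin (Alexa Fluor-488) and Hoechst-labelled rat primary cortical cells.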

[8] = CCTE_Mundy_HCI_Cortical_NOG_BPCount: CCTE's Neurite Outgrowth Assay in rat cortical cells for Branch Point Count, Mundy Lab (AID 2284237);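 further: branch points counted about two days after chemical exposure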
Method in brief: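 Measured 50.33 h after dosing, this morphology endpoint uses rat primary cortical cultures labelled for betaIII-tubulin. Branch points are quantified by high-content imaging, with DMSO as negative control and baseline.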

[9] = CCTE_Mundy_HCI_hNP1_Casp3_7: CCTE's Caspase-Glo 3/7 Assay in human neuroprogenitor cells for Apoptosis, Mundy Lab (AID 2284240)
Method in brief: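 Neuroepithelial-lineage stem cells from WA09 embryonic cells were treated with chemicals after 40–44 h of culture. Twenty-four hours later, caspase-3/7 activation was detected luminescently after a 30 min room-temperature reagent step, with DMSO as baseline.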

[10] = CCTE_Mundy_HCI_hNP1_CellTiter: CCTE's Cell Titer-Glo 2 Assay in human neuroprogenitor cells for Viability, Mundy Lab (AID 2284241; active means hit-call score of the fitted dose curve at least 0.9, where 1 is the maximum)
Method in brief: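 Measures ATP content in human neural progenitors derived from WA09 embryonic cells. Read-out at 26.5 hours after dosing, with DMSO serving as the negative control and baseline.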

[11] = CCTE_Mundy_HCI_Cortical_Synap_Neur_Matur_NeuronCount: CCTE's Synaptogenesis and Neurite Maturation Assay in rat cortical cells for Neuron Count, Mundy Lab (AID 2284242; active means hit-call score of the fitted dose curve at least 0.9, where 1 is the maximum;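 further: hits reduce neuron count versus DMSO baseline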)
Method in brief: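 Rat cortical cultures; AraC DIV 5; chemical dosing + media change DIV 7 to DIV 12 (288.33 h readout). Fix, Hoechst, anti-MAP2/anti-synaptophysin immunostain; HCI neuron count vs DMSO baseline.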

[12] = IUF_NPC2c_oligodendrocyte_migration_120hr: Leibniz Research Institute for Environmental Medicine (IUF) 120-hour Neural Progenitor Cell Migration Assay for Oligodendrocyte Migration (NPC2c) (AID 2284297);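 further: O4-positive oligodendrocyte migration distance divided by radial glia migration distance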
Method in brief: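 hNPC spheres (GW 16-19 cortex), PDL/laminin, DMEM/F12 3:1 + 1% N2, 37C. Dosing day 0–5, half feed day 3, DMSO ≤0.1%. Fixed 120 h; O4 ICC + Hoechst, HCI. Readout: mean oligodendrocyte distance from sphere edge / radial glia distance.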

[13] = IUF_NPC2a_radial_glia_migration_120hr: Leibniz Research Institute for Environmental Medicine (IUF) 120-hour Neural Progenitor Cell Migration Assay for Radial Glia Migration (NPC2a) (AID 2284298)
Method in brief: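 Hoechst-stained nuclei imaged at 120 h; algorithm maps sphere core by densest nuclei, sets migration edge at density threshold, gives radial glia migration distance (um) per well vs DMSO. hNPC spheres (0.3 mm), PDL/laminin, DMEM/F12 3:1 + 1% N2.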

[14] = IUF_NPC2a_radial_glia_migration_72hr: Leibniz Research Institute for Environmental Medicine (IUF) 72-hour Neural Progenitor Cell Migration Assay for Radial Glia Migration (NPC2a) (AID 2284299)
Method in brief: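 Readout: mean of four manual brightfield measurements of radial glia migration distance (um) at 72 h. hNPC spheres (0.3 mm) exposed to 7 compound concentrations plus solvent control on PDL/laminin, 37C, 5% CO2; activity fitted relative to DMSO.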

[15] = IUF_NPC2b_neuronal_migration_120hr: Leibniz Research Institute for Environmental Medicine (IUF) 120-hour Neural Progenitor Cell Migration Assay for Neuron Migration (NPC2b) (AID 2284300)
Method in brief: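 hNPC spheres, PDL/laminin, DMEM:F12 3:1 + 1% N2, 37C/5% CO2; 7 concentrations + solvent control (DMSO ≤0.1%), 5 d exposure, half-feed day 3. Fix 120 h, TUBB3 ICC, HCI: mean neuron migration distance ÷ glia distance.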

[16] = IUF_NPC3_neuronal_differentiation_120hr: Leibniz Research Institute for Environmental Medicine (IUF) 120-hour Neuronal Differentiation Assay (NPC3) (AID 2284301)
Method in brief: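 Neuronal differentiation of primary human neural progenitors measured by high-content imaging: percent TUBB3+ of Hoechst+ nuclei within migrated area at 120 h, seven-point serial dilution plus solvent control, gain or loss relative to DMSO.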

[17] = IUF_NPC4_neurite_length_120hr: Leibniz Research Institute for Environmental Medicine (IUF) 120-hour Neuronal Morphology Assay for Neurite Length (NPC4) (AID 2284302)
Method in brief: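 Neurons from differentiating human fetal neural progenitor spheres are scored for average neurite length after five days of compound exposure. Fitting uses DMSO as negative control.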

[18] = IUF_NPC5_oligodendrocyte_differentiation_120hr: Leibniz Research Institute for Environmental Medicine (IUF) 120-hour Oligodendrocyte Differentiation Assay (NPC5) (AID 2284304; active means hit-call score of the fitted dose curve at least 0.9, where 1 is the maximum;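 further: primary human fetal neural progenitor spheres plated to migrate and differentiate; share of O4-positive cells among Hoechst nuclei found by CNN image analysis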)
Method in brief: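 hNPC spheres, fetal cortex GW 16-19; PDL/laminin, DMEM:F12 3:1 + 1% N2, 37C/5% CO2; 7 concentrations + solvent control, 5 d exposure, half-change day 3. Readout: %O4+ of Hoechst+ nuclei in migration area, CNN classification; DMSO baseline.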

[19] = IUF_NPC4_neurite_area_120hr: Leibniz Research Institute for Environmental Medicine (IUF) 120-hour Neuronal Morphology Assay for Neurite Area (NPC4) (AID 2284305; active means hit-call score of the fitted dose curve at least 0.9, where 1 is the maximum)
Method in brief: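 Endpoint at 120 h: automated imaging of TUBB3/Hoechst-stained differentiating human neural progenitor spheres, neurite area per neuron from skeletonization. DMSO solvent control, not above 0.1%, set the baseline; medium was half-replaced on day 3.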

[20] = IUF_NPC2-5_cytotoxicity_72hr: Cytotoxicity Assessment at 72 hours in the Leibniz Research Institute for Environmental Medicine (IUF) Neural Progenitor Cell Migration and Differentiation Assay for Cytotoxicity (NPC2-5) (AID 2284306; active means hit-call score of the fitted dose curve at least 0.9, where 1 is the maximum;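 further: LDH release into supernatant measured by resorufin fluorescence marking membrane damage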)
Method in brief: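 Primary human neural progenitor spheres migrate and differentiate on laminin. Compound is present from the start of differentiation, with DMSO kept at or below 0.1%. At 72 h, supernatant LDH is quantified fluorometrically, with values fitted in the positive direction.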

[21] = IUF_NPC2-5_cell_number_120hr: Cell Number Assessment at 120 hours in the Leibniz Research Institute for Environmental Medicine (IUF) Neural Progenitor Cell Migration and Differentiation Assay (NPC2-5) (AID 2284308);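 further: count of Hoechst-stained nuclei in migration zone around plated human neural progenitor spheres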
Method in brief: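 Hoechst-stained nuclei within the migration area were counted by automated high content imaging after 120 h. Single hNPC spheres differentiated on poly-D-lysine/laminin in DMEM/F12 (3:1) with 1% N2, compound present throughout, DMSO ≤0.1%.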

[22] = IUF_NPC2-5_viability_120hr: Viability Assessment at 120 hours in the Leibniz Research Institute for Environmental Medicine (IUF) Neural Progenitor Cell Migration and Differentiation Assay (NPC2-5) (AID 2284312)
Method in brief: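 Human fetal (GW 16-19) neural progenitor spheres of 0.3 mm were plated on poly-D-lysine/laminin in N2 differentiation medium and exposed from day 0 for 120 h, with half-medium refresh at day 3. Viability was read as alamar blue resazurin-to-resorufin fluorescence against DMSO.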

[23] = CCTE_Mundy_HCI_iCellGluta_NOG_NeuriteLength: CCTE's Neurite Outgrowth Assay in iCellGluta cells for Neurite Length, Mundy Lab (AID 2284318; active means hit-call score of the fitted dose curve at least 0.9, where 1 is the maximum)
Method in brief: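 Automated high-content imaging of betaIII-tubulin (Alexa Fluor-488) and Hoechst-stained cells gave neurite length, normalized to the DMSO baseline.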

[24] = IUF_NPC1_cytotoxicity_72hr: Cytotoxicity Assessment at 72 hours in the Leibniz Research Institute for Environmental Medicine (IUF) Neural Progenitor Cell Proliferation Assay (NPC1) (AID 2284332; active means hit-call score of the fitted dose curve at least 0.9, where 1 is the maximum;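 further: rising LDH signal means more cytotoxicity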)
Method in brief: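 LDH in supernatant, resazurin→resorufin fluorescence (RFU), 72 h exposure, no re-dosing. Cells: primary hNPC spheres, one per well, EGF+FGF medium, 37C/5% CO2, pH 7.2-7.6. Fit: positive direction vs baseline and dynamic range.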

[25] = CCTE_Mundy_HCI_iCellGluta_NOG_NeuronCount: CCTE's Neurite Outgrowth Assay in iCellGluta cells for Neuron Count, Mundy Lab (AID 2284340; active means hit-call score of the fitted dose curve at least 0.9, where 1 is the maximum;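 further: cells fixed about 48 h after compound addition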)
Method in brief: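 Neuron count read by automated high-content imaging of Hoechst 33342 and betaIII-tubulin/Alexa Fluor-488 labelling in human iPSC glutamatergic neurons. Activity fitted relative to DMSO.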

[26] = CCTE_Mundy_HCI_iCellGluta_NOG_NeuriteCount: CCTE's Neurite Outgrowth Assay in iCellGluta cells for Neurite Count, Mundy Lab (AID 2284342; active means hit-call score of the fitted dose curve at least 0.9, where 1 is the maximum;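 further: chemical exposure about 48 hours starting 2 hours after plating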)

In the case of `CC(CNC(=S)[S-])NC(=S)[S-].[Zn+2]` (stereo unspecified), the AC50 [1] is reported as 50 µM (active), the AC50 [2] is reported as 50 µM (active) and the AC50 [3] is reported as 76.9 µM (active). The outcome [4] was “inactive”, the outcome [5] was “inactive” and the outcome [6] was “inactive”. For the same compound, the AC50 [7] was 19.2 µM (active), the AC50 [8] was 22.2 µM (active) and the AC50 [9] was 11.1 µM (active). The outcome [10] was “inactive”, the AC50 [11] was 82.3 µM (active) and the outcome [12] was “inactive”. The AC50 [13] was 12.5 µM (active), the outcome [14] was “inactive” and the outcome [15] was “inactive”. The outcome [16] was “inactive”, the AC50 [17] was 50 µM (active) and the outcome [18] was “inactive”. The AC50 [19] was 39.2 µM (active), the AC50 [20] was 60.5 µM (active) and the AC50 [21] was 50 µM (active). For the same compound, the outcome [22] was “inactive”, the AC50 [23] was 13 µM (active) and the outcome [24] was “inactive”. For the same compound, the AC50 [25] was 12.7 µM (active) and the AC50 [26] was 21.2 µM (active).
